From PubChem BioAssay (NCATS) come the findings set out here.

Records with an inconclusive call do not appear. Values without a mark were called inactive. The source made the active and inactive calls. Calls follow the shape of the dose curve; as a rule, active = well fitted cell-killing curve with a large enough effect; inconclusive = small, poorly fitted or top-dose-only effect, or effect the other way; inactive = no such curve, though single readings can be large or run the other way.
Potency is read from the fitted curve at half-maximal effect.

A short description of the first assay: Quantitative High-Throughput drug screen in 47 multiple myeloma cell lines against the NCATS MIPE library collection: RPMI8226_ATCC cell viability assay (AID 1919871). Also: nearly all actives have a fitted effect of over 30% in size. The following applies: RPMI8226 myeloma viability, CellTiter-Glo ATP luminescence, 48 h; series mostly up to 45.8 µM; viability (% of control): at the top concentration. In outline:
(§1)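 qHTS format: cells plated (500/well), pin-dosed with MIPE 4.0 compounds, kept 48 h at 37 °C. Readout was CellTiter-Glo luminescence, median RLU.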
Turning to `Cc1c(NC(=O)c2ccc(C(C)(C)C)cc2)cccc1-c1cn(C)c(=O)c(Nc2ccc(C(=O)N3CCOCC3)cc2)n1`, the Potency is 14.8 µM (active).

As to `Cc1ccn(-c2ccc(-c3ncco3)cc2)c(=O)c1-c1ccc2nc(N)ncc2c1`, the “viability (% of control)” value was 84.9%. As to `CCCCCNC(=O)N1CCC(CN(Cc2ccc(Cl)cc2)Cc2ccc([N+](=O)[O-])s2)C1` (stereo not given), the Potency was 26.4 µM (active). As for `CS(=O)(=O)N(Cc1ccco1)CC(O)Cn1c2ccccc2c2ccccc21` (stereo not given), the “viability (% of control)” value is 84.4%. Consider `O=C(NCc1ccncc1)C12C[C@H]3C[C@@H](C1)CC(c1ccc(Cl)cc1)(C3)C2`, for which the Potency was 29.6 µM (active).

A further assay is described as follows: Quantitative High-Throughput drug screen in 47 multiple myeloma cell lines against the NCATS MIPE library collection: OPM2_DSMZ cell viability assay (AID 1919872). Also: nearly all actives have a fitted effect of over 30% in size. The following applies: OPM2 myeloma viability, CellTiter-Glo ATP luminescence, 48 h; series mostly up to 45.8 µM; viability (% of DMSO): at the top concentration. In outline: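 We plated 500 myeloma cells per well, pinned in MIPE 4.0 compounds, and incubated for 48 hours at 37C. ATP was then quantified with CellTiter-Glo, with DMSO and media-only wells defining 100% and 0%.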
In the case of `COc1ccc2cc(-c3nc(-c4ccc(S(C)=O)cc4)[nH]c3-c3ccncc3)ccc2c1` (stereo not given), the “viability (% of DMSO)” value was 78.6%. Take `COCCOC(=O)C1=C(C)NC2=C(C(=O)CC(c3ccccc3OC)C2)C1c1cccc(O)c1` (stereo not given): the Potency was 16.6 µM (active). Consider `O=C(Nc1ccccc1Br)N[C@@H]1CCN(c2ccc(C(F)(F)F)cn2)C1`, for which the “viability (% of DMSO)” value is 101%. Turning to `CCOc1ccc(Nc2nc(-c3c(C)nc4ccccn34)cs2)cc1`, the Potency was 0.0037 µM (active).

Consider `N#CC1(c2ccc(NC(=O)c3cccnc3NCc3ccncc3)cc2)CCCC1`, for which the “viability (% of DMSO)” value is 87.5%.

For `N#Cc1ccc(NC(=O)Nc2ccccc2Br)c2n[nH]nc12`, the “viability (% of DMSO)” value was 98.9%.

Regarding `COc1ccc2c(Oc3ccc(NC(=O)c4c(C)n(CC(C)(C)O)n(-c5ccccc5)c4=O)nc3)ccnc2c1`, the “viability (% of DMSO)” value was 101%. Regarding `O=C(OCC#CCSc1nnc(-c2cccc3ccccc23)o1)c1cc2ccccc2s1`, the “viability (% of DMSO)” value was 94%. Regarding `CN[C@@H](C)C(=O)N[C@H]1CN(C(=O)CC(C)C)CC[C@H]2CC[C@@H](C(=O)NC(c3ccccc3)c3ccccc3)N2C1=O`, the “viability (% of DMSO)” value is 81.3%. Regarding `C[C@]12CC[C@@H]3c4ccc(O)cc4CC[C@H]3[C@H]1C[C@@H](O)[C@H]2O`, the “viability (% of DMSO)” value is 92.6%. For the compound `O=C1NC(=O)C(=Cc2ccc3nccnc3c2)S1`, the “viability (% of DMSO)” value is 94.4% [at 23.2 µM].

Regarding `CCOC(CN1C(=O)[C@](CC(=O)Nc2ccc(C)cc2)(NC(=O)Nc2ccc(C)cc2)c2ccccc21)OCC`, the “viability (% of DMSO)” value is 90.6%. Take `CC[C@]1(O)C[C@@H]2CN(CCc3c([nH]c4ccccc34)[C@@](C(=O)OC)(c3cc4c(cc3OC)N(C=O)[C@@H]3C45CCN4CC=C[C@](CC)([C@H]45)[C@@H](OC(C)=O)[C@]3(O)C(=O)OC)C2)C1` (stereo not given in full): the Potency was 23.5 µM (active).

Take `NC(=O)[C@@H](CCC(F)(F)F)N(Cc1ccc(-c2ncon2)cc1F)S(=O)(=O)c1ccc(Cl)cc1`: the “viability (% of DMSO)” value is 95.9%. In the case of `C[C@]12CC[C@@H]3c4ccc(O)cc4C[C@@H](CCCCCCCCCS(=O)CCCC(F)(F)C(F)(F)F)[C@H]3[C@H]1CC[C@H]2O` (stereo not given in full), the “viability (% of DMSO)” value is 95%. On to `O=C(Nc1cc(Cl)cc2c1[nH]c1cnccc12)c1cccnc1`, for which the “viability (% of DMSO)” value was 90.1%. As for `Cc1ccc(/C=N/NC(=O)c2ccccc2Oc2ccccc2)o1`, the Potency was 20.9 µM (active).

With `C[C@H](NC(=O)c1sccc1OCc1ccc(Cl)cc1)c1ccccc1`, the Potency is 18.7 µM (active). Take `COCCCCC(=NOCCN)c1ccc(C(F)(F)F)cc1`: the Potency is 16.6 µM (active).

For the compound `Cc1cccc(Nc2nc(-c3ccncc3)cs2)c1`, the Potency was 10.5 µM (active).

As to `N[C@H](CSC(c1ccccc1)(c1ccccc1)c1ccccc1)C(=O)O`, the Potency is 20.9 µM (active). For the compound `COc1ccc(-c2nc(N3CCOCC3)c3sc(CN(C)c4ncc(C(=O)NO)cn4)cc3n2)cn1`, the Potency was 0.0021 µM (active). Consider `CO[C@H]1C[C@@H]2CC[C@@H](C)[C@@](O)(O2)C(=O)C(=O)N2CCCC[C@@H]2C(=O)O[C@H]([C@@H](C)C[C@@H]2CC[C@H](O)[C@H](OC)C2)CC(=O)[C@H](C)C=C(C)[C@@H](O)[C@@H](OC)C(=O)[C@H](C)C[C@H](C)C=CC=CC=C1C`, for which the “viability (% of DMSO)” value was 64%. With `CCN(CC)CCOc1ccc(C(=C(Cl)c2ccccc2)c2ccccc2)cc1`, the “viability (% of DMSO)” value is 104%. Regarding `CCCCCCCCCCCC1=C(O)C(=O)C=C(O)C1=O`, the Potency is 7.43 µM (active).

A short description of the next assay: Quantitative High-Throughput drug screen in 47 multiple myeloma cell lines against the NCATS MIPE library collection: KMS11_JCRBsus cell viability assay (AID 1919873). Also: nearly all actives have a fitted effect of over 50% in size. To be noted: KMS11 myeloma viability, CellTiter-Glo ATP luminescence, 48 h; series mostly up to 45.8 µM; viability (% of control): at the top concentration. The method in brief: as §1
Consider `COc1ccc2cc(-c3nc(-c4ccc(S(C)=O)cc4)[nH]c3-c3ccncc3)ccc2c1` (stereo not given), for which the Potency was 23.5 µM (active). In the case of `COCCOC(=O)C1=C(C)NC2=C(C(=O)CC(c3ccccc3OC)C2)C1c1cccc(O)c1` (stereo not given), the Potency is 5.26 µM (active). `CC(C)(C)Cn1c(N)nc2ccc(-c3[nH]c(C(C)(C)C)nc3-c3ccc(F)cc3)nc21`: the “viability (% of control)” value is 2.1%. For `O=C(OCC#CCSc1nnc(-c2cccc3ccccc23)o1)c1cc2ccccc2s1`, the “viability (% of control)” value is 105%. With `O=C(Nc1cccc(Br)c1)c1cccc(S(=O)(=O)N2CCCCCC2)c1`, the Potency was 18.7 µM (active). Turning to `CCOC(CN1C(=O)[C@](CC(=O)Nc2ccc(C)cc2)(NC(=O)Nc2ccc(C)cc2)c2ccccc21)OCC`, the Potency was 26.4 µM (active). As to `Cc1ccccc1C(C(=O)NC1CCCCC1)N(C(=O)Cn1ccnc1C)c1cccc(F)c1` (stereo not given), the “viability (% of control)” value was 94.6%.

On to `C[C@]12CC[C@@H]3c4ccc(O)cc4C[C@@H](CCCCCCCCCS(=O)CCCC(F)(F)C(F)(F)F)[C@H]3[C@H]1CC[C@H]2O` (stereo not given in full), for which the Potency is 2.09 µM (active). As for `O=C(Nc1cc(Cl)cc2c1[nH]c1cnccc12)c1cccnc1`, the “viability (% of control)” value was 91.9%. As to `Cc1ccc(/C=N/NC(=O)c2ccccc2Oc2ccccc2)o1`, the Potency is 9.35 µM (active). Turning to `C[C@H](NC(=O)c1sccc1OCc1ccc(Cl)cc1)c1ccccc1`, the Potency was 7.43 µM (active). The same measure, in the same setting: the result for `N[C@H](CSC(c1ccccc1)(c1ccccc1)c1ccccc1)C(=O)O` reads 4.18 µM (active); that for `CC(=O)O[C@]1(C(C)=O)CC[C@@H]2[C@@H]3C[C@H](C)C4=CC(=O)CC[C@]4(C)[C@H]3CC[C@@]21C`, 20.9 µM (active); that for `CC(C)C(=O)Nc1ncc(-c2cc(C(F)F)nn2-c2c(Cl)cccc2Cl)s1`, 11.8 µM (active). For the compound `Clc1cc(Cl)cc(CNc2ncncc2-c2ccc3c(c2)OCO3)c1`, the Potency was 16.6 µM (active).
